Assay [1] deals with mESC LDLR-Dup GFP reporter (SpCas9 MH-deletion repair). As to the kind of experiment: fraction of GFP+ cells relative to DMSO control (fold change); higher = more MH-deletion repair to in-frame LDLR (or more editing). Conditions: 2 µM; 7 days post-transfection.
Assay [2] concerns 6.0 (DMSO control at this site: 1-bp insertion 0.296, MH deletion 0.491, edited 0.076) ACGATTGGCCCCCACAAAGCGGACCAGCCAGCGTGCTAGGGAATAAGGCCAACTTGCACCC
As to the kind of experiment: fraction of edited reads among all mapped reads; higher = more Cas9 editing. Conditions: mESC; 2uM; 72 h treatment, harvest day 5.

The test system is the same in assay [3]. The assay can be described thus: fraction of microhomology deletions among edited reads; higher = more MH deletions. Conditions: mESC; 2uM; 72 h treatment, harvest day 5.
The test system is the same in assay [4]. The assay can be described thus: fraction of 1-bp insertions among edited reads; higher = more 1-bp insertion outcomes. Conditions: mESC; 2uM; 72 h treatment, harvest day 5.

Structures can show the parent of a compound that is named as a salt. ± gives the standard deviation of the averaged measurements.

On to `CCn1cc(-c2ccnc3[nH]c(-c4cccc(CN(C)C)c4)cc23)c(-c2ccc(NC(=O)N(C)C)cc2)n1`, for which the “fraction of GFP+ cells” value in assay [1] was 0.251 ± 0.13.
As to `C[C@@H]1CN(CC(=O)Nc2ccc3c(c2)Cc2cccc(-c4cc(=O)cc(N5CCOCC5)o4)c2S3)C[C@H](C)O1`, the “fraction of edited reads among all mapped reads” value in assay [2] was found to be 0.0449. Further, in assay [3], the “fraction of microhomology deletions among edited reads” value turned out to be 0.331. For the same compound, the “fraction of 1-bp insertions among edited reads” value in assay [4] turned out to be 0.475. Besides, in assay [1], the “fraction of GFP+ cells” value was found to be 0.516 ± 0.11.
For `Nc1nc2[nH]cc(CCc3ccc(C(=O)N[C@@H](CCC(=O)O)C(=O)O)cc3)c2c(=O)[nH]1` [Pemetrexed], in that order: 0.0705, 0.608, 0.152 and 1.53 ± 0.08.
For `Nc1ncnc2c1c(-c1cnc3[nH]ccc3c1)nn2C1CCCC1`, in that order: 0.0596, 0.403, 0.412 and 0.289 ± 0.034.
Regarding `O=C(O)C(Cc1ccccc1[N+](=O)[O-])=NNc1nc(-c2ccc(Cl)c(Cl)c2)cs1` (mixture of isomers), the “fraction of GFP+ cells” value in assay [1] worked out at 1.15 ± 0.48.
Turning to `COc1ccccc1-c1cc(Nc2cccc(CS(N)(=O)=O)c2)ncn1`, the “fraction of edited reads among all mapped reads” value in assay [2] was determined as 0.0957. The “fraction of microhomology deletions among edited reads” value in assay [3] came to 0.494. In addition, in assay [4], the “fraction of 1-bp insertions among edited reads” value came to 0.281. Besides, the “fraction of GFP+ cells” value in assay [1] was 1.17 ± 0.072.
For `S=c1[nH]cnc2nc[nH]c12` [Mercaptopurine (6-MP)], in that order: 0.0919, 0.519, 0.285 and 2.22 ± 1.1.
With `Cc1ccc(C(=O)NCCCCCC(=O)Nc2ccccc2N)cc1`, the “fraction of edited reads among all mapped reads” value in assay [2] worked out at 0.0825. For the same compound, the “fraction of 1-bp insertions among edited reads” value in assay [4] amounted to 0.292. Also, the “fraction of GFP+ cells” value in assay [1] worked out at 1.26 ± 0.13.
On to `C[C@@H]1COCCN1c1cc(C2([S@](C)(=N)=O)CC2)nc(-c2cc[nH]c3nccc2-3)n1`, for which the “fraction of GFP+ cells” value in assay [1] amounted to 0.429 ± 0.24.
The same measure, in the same setting: with `Cn1nnc2c(C(N)=O)ncn2c1=O` [Temozolomide] the figure was 0.998 ± 0.33.
Same read-out and setting: the value for `CCc1ccc(CCOc2ccc(CC3SC(=O)NC3=O)cc2)nc1` (centres undefined) [Pioglitazone HCl] was 1.11 ± 0.13.
On the same count and under the same terms, with `COc1cccc2c1c(O)c(C(=O)N(C)c1ccc(C(F)(F)F)cc1)c(=O)n2C` [Tasquinimod] the figure was 0.837 ± 0.12.

(Values after the supplement of paper PMC8387472.)
